Measurements: the supplement of paper PMC12669032
A number with no mark means an inactive call.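 How the source made its calls: active = AUC reduced over 20% with Padj below 0.05 in at least 2 of 3 replicates; inactive = otherwise.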

What was measured:
[1] = system: Roseburia intestinalis; assay: growth AUC relative to DMSO control (median of replicates) (fraction); higher = more growth (less inhibition), active = hit call of the paper; settings: 20 µM; 24 h
Method in brief: (§1)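 Three biological replicates, each grown on a separate day, were combined as a median for every value. In each, a gut bacterial monoculture in mGAM started at OD600 0.05 and grew anaerobically at 37 °C with 20 µM compound (1% DMSO), with OD600 read hourly over 24 h. Area under the growth curve was normalised against the plate median of solvent-only wells, or against row and column medians on the industrial chemical plate, after the minimum OD was set to 0.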

[2] = system: Streptococcus salivarius; assay: as above; settings: 20 µM; 24 h
Method in brief: as §1

Compound | growth AUC [1] | growth AUC [2]
c1coc(-c2nc3ccccc3[nH]2)c1 | 1.04 | 0.984
CC1(C)OC(c2ccco2)CN1C(=O)C(Cl)Cl (stereo unspecified) | 1.03 | 1.01
C#CCN1C(=O)COc2cc(F)c(N3C(=O)C4=C(CCCC4)C3=O)cc21 | 0.965 | 0.974
CCOC(=O)C(O)(c1ccc(Cl)cc1)c1ccc(Cl)cc1 | 1.03 | 0.978
CNC(=O)O/N=C/C(C)(C)S(C)=O (stereo unspecified) | 0.994 | 1.01
CN1COCN(Cc2cnc(Cl)s2)/C1=N/[N+](=O)[O-] | 0.952 | 1.02
O=C(O)c1ccccc1C(=O)Nc1cccc2ccccc12 | 0.993 | 0.932
CC(C)(C)C(O)/C(=C/c1ccc(Cl)cc1Cl)n1cncn1 (mixture of isomers) | 0.929 | 0.945
